Assay outcomes: PubChem BioAssay, National Center for Advancing Translational Sciences (NCATS)
SARS PLP yeast = SARS-CoV PLP inhibition in yeast | actives 0.19% (n = 330,000) | S. cerevisiae expressing SARS-CoV PLpro, growth rescue | AID 485353 | Potency, µM (doses to about 32.9 µM), without a hit: at the highest dose activity, positive = growth rescue, usual class: activators; also: potency is read from the fitted curve at half-maximal effect; 0% is about no effect; nearly all actives have a fitted effect of over 55% in size
TbPYK inhibitor = inhibitors of Trypanosoma brucei pyruvate kinase. actives 0.12% (n = 410,000). TbPYK enzyme, Kinase-Glo Plus ATP luminescence, 45 min. AID 624173. Q57TT1. Potency, µM (series often up to 76.8 µM), for the others: at the highest dose activity, negative = inhibition, most hits filed as inhibitors; active = well fitted curve in the direction sought with a large enough effect; inconclusive = small, poorly fitted or top-dose-only effect, or another doubt; inactive = no such curve, though single readings can be large; an effect the other way counts as inactive or inconclusive; also: potency is read from the fitted curve at half-maximal effect; % is scaled to controls: 0 for no effect and ±100 for the full control effect; nearly all actives have a fitted effect of over 50% in size
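Screened from lowest to highest concentration, compounds were pinned into TbPYK/substrate mixtures, and ADP (130 uM final) was added. Plates sat at room temperature for 45 min prior to Kinase-Glo Plus detection by luminescence.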
LmPK inhibitor = LmPK (Leishmania mexicana) enzyme inhibition; Q27686; purified LmPK, Kinase-Glo ATP luminescence, 1 h; Potency, µM (series often up to 57.5 µM), for the others: at the top dose activity change, negative = inhibition, usual class: inhibitors; actives 0.37% (n = 290,000); AID 1721; active = well fitted curve in the direction sought with a large enough effect; inconclusive = small, poorly fitted or top-dose-only effect, or another doubt; inactive = no such curve, though single readings can be large; an effect the other way counts as inactive or inconclusive; also: potency is read from the fitted curve at half-maximal effect; % is scaled to controls: 0 for no effect and ±100 for the full control effect
Target sequence (Q27686 whole entry, looked up): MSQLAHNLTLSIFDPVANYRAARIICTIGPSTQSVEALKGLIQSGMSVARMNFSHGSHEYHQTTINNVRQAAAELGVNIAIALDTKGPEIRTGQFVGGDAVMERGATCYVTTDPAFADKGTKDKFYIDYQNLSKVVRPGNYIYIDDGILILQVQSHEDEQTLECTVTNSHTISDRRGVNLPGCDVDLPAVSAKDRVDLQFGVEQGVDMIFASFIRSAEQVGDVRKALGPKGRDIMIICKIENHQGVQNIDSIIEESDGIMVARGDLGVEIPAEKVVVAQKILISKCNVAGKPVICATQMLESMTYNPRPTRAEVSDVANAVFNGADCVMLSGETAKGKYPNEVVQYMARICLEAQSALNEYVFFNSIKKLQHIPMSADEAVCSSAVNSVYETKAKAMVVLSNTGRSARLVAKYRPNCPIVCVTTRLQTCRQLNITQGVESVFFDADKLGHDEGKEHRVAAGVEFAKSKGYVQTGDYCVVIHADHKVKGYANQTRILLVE
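Kinase-Glo luminescence read after 1 h RT reaction of 0.1 nM LmPK with 0.5 mM PEP and 0.1 mM ADP. Activity scaled between uninhibited and enzyme-free controls.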
CHX counter = affects cycloheximide protein synthesis inhibition readout, counter-screen; cell reporter, cycloheximide protein synthesis inhibition counterscreen; actives 12% (n = 300,000); max response, %; in the data active = max response mostly above about 13%, no sharp cut-off; inactive = mostly below about 14%; also: read at 38.3 µM for the half of the compounds with a filed dose; 0% is about no effect
NS1 function inh = inhibitors of influenza NS1 protein function. Potency, µM (doses to about 46.1 µM), for the others: at the top dose activity, positive = more growth. actives 0.4% (n = 270,000). AID 2326; also: potency is read from the fitted curve at half-maximal effect; actives are rising curves; nearly all actives have a fitted effect of over 50% in size
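Recovery from NS1-induced slow growth read by OD600 in budding yeast switched to galactose assay medium (pH 6.0, -URA) at 1:100 dilution. Compound 23 nl per well; the matching strain lacking NS1 serves as control.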
Shiga inhibitor = Shiga toxin inhibition | AID 2315 | inhibition, % at 38.7 µM | Vero cells, Shiga toxin protein synthesis inhibition reporter | actives 9.2% (n = 290,000); in the data active = inhibition mostly above about 28%, no sharp cut-off; inactive = mostly below about 43%; also: 0% is about no effect
Numbers without * were called inactive; ? = inconclusive; / = no result shown; [ ] = remark or other dose. Shown is part of a subset that was picked to be rich in hits. Unless noted, calls follow the shape of the full dose curve.

SMILES	SARS PLP yeast	TbPYK inhibitor	LmPK inhibitor	CHX counter	NS1 function inh	Shiga inhibitor
CC(=O)NC(c1ccccc1)c1nc(-c2cc(F)cc(F)c2)cs1 (centres undefined)	/	1%	/	/	/	/
CCOc1ccc(NC(=O)c2c(NCc3cccnc3)sc3c2CCC(C)C3)cc1 (centres undefined)	/	14µM*	/	/	/	/
O=[N+]([O-])c1ccc(SCCc2ccccn2)cc1	-3%	-19%	-9%	21*	-1%	50*
Cc1nc(N)sc1C(=O)N/N=C/c1ccccc1[N+](=O)[O-]	-2%	/	1%	36*	/	126*
Cc1ccc(OCc2ccc(C(=O)Nc3nccs3)o2)cc1	-1%	9%	0%	4	-8%	30
CC1(C)Cc2c(sc(NC(=O)c3ccccc3)c2C(=O)O)CO1	-2%	-25%	-6%	61*	-3%	114*
O=C1NC(c2cccnc2)Nc2sc3c(c21)CCCC3 (centres undefined)	-29%	-18%	0%	33*	11%	61*
Cc1ccc(Nc2n[nH]c(C)c2[N+](=O)[O-])cc1C	-44%	-1%	-7%	32*	-1%	54
COc1ccc(OC)c(C2NC(=S)NC(C)=C2C(=O)Nc2ccccn2)c1 (centres undefined)	0%	-7%	0%	-2	3%	11
COCC(=O)Nc1cc(C(=O)Nc2cccc(C)c2C)ccc1Cl	-4%	-7%	-7%	14*	1%	18
Cc1ccc(C(=O)/C=C/Nc2ccc3c(c2)OCO3)cc1	0%	-12%	-12%	61*	-67%	164*
O=C(Nc1cccc(NC(=O)c2cccs2)c1)c1ccc2c(c1)OCO2	-2%	1%	-15%	11	-12%	5
COc1ccc2c(c1)CCc1cnoc1-2	/	2%	/	/	/	/
Cc1cc(C)cc(N(CC(=O)Nc2ccc(-c3nc4ccc(C)cc4s3)cc2)S(C)(=O)=O)c1	-6%	-3%	-1%	36*	-17%	77*
COC(=O)c1ccc(NC(=O)c2ccc(CN3CCOCC3)cc2)cc1	6%	?	-5%	1	-24%	-3
CC1CCCN(S(=O)(=O)CCNC(=O)c2ccccc2)C1 (centres undefined)	-4%	-3%	/	/	/	/
CC(C)Cc1nnc(NC(=O)C2CCCC2)s1	2%	1%	-3%	24*	14%	44
NC(=O)c1ccsc1NC(=O)COC(=O)c1ccccc1F	-5%	1%	/	/	/	/
Nc1c(Cl)ncnc1Nc1ccc(C(=O)O)cc1	/	-1%	/	/	/	/
CN(CC(=O)Nc1c(Cl)cccc1Cl)C(=O)Cc1cccs1	-2%	-11%	/	/	/	/
CC(=O)Nc1ccccc1C(=O)C(=O)Nc1ccccc1	2%	-5%	1%	11	6%	41
Cc1cc(=O)oc2c3c(cc(OCC(=O)NCc4ccco4)c12)OC(C)(C)CC3	-8%	-1%	5%	30*	-22%	33*
O=C(Nc1cccc(Cl)c1)OC1CN2CCC1CC2 (centres undefined)	-3%	1%	5%	26*	2%	56*
CCOC(=O)C1CCN(C(=O)c2cccc(C(=O)N3CCC(C(=O)OCC)CC3)c2)CC1	?	4%	7%	-1	-2%	0
c1ccc2c(c1)nc(Nc1ccc(N3CCCCC3)cc1)c1nncn12	0%	-8%	1%	15*	-4%	10
SMILES	SARS PLP yeast	TbPYK inhibitor	LmPK inhibitor	CHX counter	NS1 function inh	Shiga inhibitor
OC[C@H]1NC[C@@H](O)[C@@H](O)[C@@H]1O	/	/	/	-6	/	7
CC1(C)Cc2nc3sc4c(=O)[nH]cnc4c3cc2CS1	-1%	-2%	-11%	10*	-2%	15
CCC(C)N1C(=O)S/C(=C/c2ccc3c(c2)n(C)c(=O)n3C)C1=O (centres undefined)	-2%	3%	9%	30*	/	69
O=S(=O)(Nc1ccc(N2CCCCC2)cc1)c1ccccc1F	0%	-18%	1%	16*	1%	36
O=C(CN1CCN(c2ccccc2O)CC1)Nc1ccc2c(c1)OCCCO2	-2%	-8%	/	/	/	/
COc1cc(NC(=S)NC(=O)C(C)C)ccc1NC(=O)c1cc2ccccc2o1	0%	0%	1%	-1	-5%	-12
CC(C)C(=O)Nc1cccc(C(=O)Nc2nnc(C(F)(F)F)s2)c1	/	2%	/	/	/	/
Cc1[nH]nc(SCC(=O)N2CCCCC2)c1[N+](=O)[O-]	5%	-6%	7%	23*	3%	86
COc1ccc2occ(C(C)=O)c2c1	14%	-3%	1%	-1	-10%	-1
C=C(C)COc1ccc2c(C)c(CCC(=O)NC3CC3)c(=O)oc2c1	-5%	11%	-2%	22*	-31%	19
Fc1ccc(N/N=C(/c2ccccc2)c2ccccn2)cc1	?	-11%	3%	30*	2%	13
Cc1ccccc1NC(=O)c1ccccc1NC(=O)c1ccco1	-1%	1%	-2%	1	-23%	-7
C/C(=N\NC(=O)c1cccc(Cl)c1)c1cccc(NC(=O)C(C)C)c1	-23%	-1%	-3%	30*	-15%	46*
CCOC(=O)C1=C(CNCc2ccccc2)NC(=O)NC1c1ccc(C)cc1 (centres undefined)	/	0%	/	/	/	/
O=C(CSc1ccc(F)cc1)NCCSc1ccccc1	-5%	-10%	-3%	16	/	54
COc1ccc(C(=O)N/N=C(/C)c2cccc(NC(=O)c3ccncc3)c2)cc1OC	-1%	4%	-9%	3	9%	2
O=C1CN(C(=S)NC(=O)c2ccc(-c3ccccc3)cc2)CCN1	0%	-22%	-5%	15*	-1%	62
CCCOc1ncnc2c1[nH]c1ccc(C)cc12	-2%	0%	0%	45*	2%	108*
C/C=C/C(=O)OCC(=O)Nc1nc2ccc(C)cc2s1	12%	5%	-8%	7	14%	-3
Cc1nnc(NC(=O)CSc2ccccn2)s1	-2%	10%	9%	1	0%	21
CS(=O)(=O)c1nc([N+](=O)[O-])nn1CCCc1ccccc1	/	-5%	/	/	/	/
Brc1ccccc1OCCOc1cccc2cccnc12	-16%	-11%	2%	16*	-6%	68*
COc1ccc(CCNC(=O)c2ccc3c(c2)N(Cc2ccc(Cl)cc2)CCS3)c(OC)c1	/	2%	/	/	/	/
c1ccc2c(c1)OCCc1c-2[nH]c2ccccc12	-6%	-2%	1%	14*	-3%	21
O=C(Nc1ccccc1)C(=O)c1c[nH]c2ccccc12	-3%	-4%	-1%	31*	-16%	67*
Cc1ccc(C(C)NC(=O)CSc2ccc(S(=O)(=O)N3CCOCC3)cn2)cc1C (centres undefined)	-4%	0%	/	/	/	/
